The list is not random: actives were taken first. Their share in the collection is about 3%.
p53ts 39C tox – qHTS Screen for Compounds that Selectively Target Cancer Cells with p53 Mutations: Cytotoxicity of p53ts Cells at the Nonpermissive Temperature; H1299-p53A138V viability at 39C, ATP luminescence, 24 h; Potency, µM (doses to about 46.1 µM), hits mostly cytotoxic; 130,000 compounds, 1.5% hits; AID 902, 2007; note: nearly all actives have a fitted effect of over 55% in size
IkB signaling – IkB Signaling | Potency, µM (doses to about 57.1 µM) | 110,000 compounds, 0.04% hits | ABC-DLBCL IkBa-CBG/CBR dual luciferase ratio, 4 h; response scale: scaled: untreated 0%, proteasome inhibitor 100%; active = well fitted curve in the direction sought with a large enough effect in the signal ratio, not every such curve was filed as active; inconclusive = small, poorly fitted or top-dose-only effect, or a change in a side signal; the % refers to the signal ratio;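 note: the direction sought is a rising ratio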
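Curves were fitted separately to fusion (green), unfused (red) and ratio luminescence, then classed by r2, magnitude and activity. Cells: OCI-Ly3, 4 h compound plus doxycycline at 37C; 10 uM MG-132 defined full response.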
Imprint erasure – qHTS Assay for Compounds that Induce Erasure of Genomic Imprints; Potency, µM (titrated, usually from 60.7 µM), actives largely listed as activators; 110,000 compounds, 0.02% hits; mouse ES Peg3-LacZ reporter, beta-gal luminescence, 40 h
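Imprint erasure is scored as LacZ activity from the silenced maternal Peg3 allele in feeder-free female ES cells cultured 40 h with LIF. Luminescence is normalized to in-plate negative controls and fitted to the Hill equation.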
p53ts 32C tox – qHTS Screen for Compounds that Selectively Target Cancer Cells with p53 Mutations: Cytotoxicity of p53ts Cells at the Permissive Temperature; H1299-p53A138V at 32C, ATP luminescence viability, 24 h; 130,000 compounds, 0.93% hits; Potency, µM (top dose mostly 46.1 µM), usual class: cytotoxic; note: nearly all actives have a fitted effect of over 55% in size
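Viability by ATPlite luminescence after 24 h compound treatment (up to 46 uM) at the permissive 32C. Cells are H1299 carrying p53 A138V. Scale runs from DMSO basal to 100 uM tamoxifen as full kill; AC50 from Hill fits.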
CRE-bla Fsk – Cell signaling CRE-BLA (Fsk stim); CHO CRE-bla reporter (cAMP response element driving beta-lactamase), forskolin EC10, beta-lactamase ratio; Potency, µM (doses to about 38.2 µM), hits mostly activators; 71,000 compounds, 2.5% hits; AID 662, 2007; active = well fitted activation curve with a large enough effect in the signal ratio, with a control signal flat, not every such curve was filed as active; inconclusive = small, poorly fitted or top-dose-only effect, or effect the other way, or a change in a side signal; the % refers to the signal ratio
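Forskolin analogue NKH 477 at EC10 stimulated CRE-driven beta-lactamase in CHO cells alongside compound dilution series. Beta-lactamase was measured with CCF4, excitation 405 nm, emission ratio 460/530 nm.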
CHO tox 24h – Cell Viability - CRE-beta lactamase CHO cell - 24 hr assay | shares compounds with CRE-bla Fsk | CRE-bla CHO viability, ATP luminescence, 24 h | activity, negative = viability loss, % at 46.1 µM | 120 tested, under 10 active | AID 905, 2007
CHO tox 40h – Cell Viability - CRE-beta lactamase CHO cell - 40 hr assay; shares compounds with CRE-bla Fsk; 120 tested, under 10 active; CRE-bla CHO viability, ATP luminescence, 40 h; Potency, µM, actives largely listed as inhibitors
CREB luc CRC – Confirmation Concentration-Response Assay for Cell signaling CRE-BLA (Fsk stim) - HEK293 CREB Luciferase | shares compounds with CRE-bla Fsk | HEK293 CRE-luc2P, NKH477 EC10 potentiation, luminescence, 4 h | Potency, µM (doses to about 38.3 µM), most hits filed as activators | 120 compounds, 80% hits | AID 907, 2007
Numbers stand for hits; 0 = inactive; ? = inconclusive; - = no result shown; [ ] = dose if it differs, or a comment. Unless noted, calls come from the whole dose curve; as a rule, active = well fitted curve in the direction sought with a large enough effect; inconclusive = small, poorly fitted or top-dose-only effect, or another doubt; inactive = no such curve, though single readings can be large; an effect the other way counts as inactive or inconclusive.

SMILES	p53ts 39C tox	IkB signaling	Imprint erasure	p53ts 32C tox	CRE-bla Fsk	others
C[C@@]12CC[C@H]3[C@@H](CCC4=C(O)C(=O)CC[C@]43C)[C@H]1CCC2=O	0	0	-	0	0
Cc1c(C(=O)N2CCC3(CC2)OCCO3)oc2ccccc12	0	0	0	0	0
O=S(=O)(O)/C(=C\c1ccccc1)c1ccccc1 (tested in a mixture with another compound)	0[9.22 µM]	0[11.4 µM]	0[10.9 µM]	0[9.22 µM]	4µM
COc1ccc(OC)c(NC(=O)Cn2cc(C(=O)c3ccccc3F)c3ccccc32)c1	0	0	0[10.9 µM]	?	-
C#CCN[C@@H](C)Cc1ccccc1	0	0	-	0	0
CC[C@H](CO)NC(=O)[C@H]1C=C2c3cccc4[nH]cc(c34)C[C@H]2N(C)C1	-	0[11.4 µM]	-	-	?
Cn1c(C(=O)N2CCC3(CC2)OCCO3)cc2c(=O)n(C)c3ccccc3c21	0	0	0	0	?	CHO tox 24h=0;CHO tox 40h=0;CREB luc CRC=14µM
C[C@H]1C2C=C[C@H]1[C@@H](C(=O)O)[C@@H]2c1c2ccc(=O)c(O)c-2oc2c(O)c(O)ccc12	-	-	0[10.9 µM]	-	-
CC(=O)[O][Hg][c]1ccccc1	1.6µM	?	0	1µM	?
COc1ccc2nc(N3CCN(C(=O)CS(=O)(=O)c4ccc(C)cc4)CC3)sc2c1	7.9µM	0	0[10.9 µM]	11µM	-
O=C(O)CN1CCN(CC(=O)O)CC(=O)[O][Hg][O]C(=O)C1	0[9.22 µM]	4µM	0[10.9 µM]	0[9.22 µM]	0[7.6 µM]
Cc1ccc(-c2nc(S(=O)(=O)c3ccc(C)cc3)c(SCC(=O)Nc3ccc(F)cc3)o2)cc1	?	0	0[10.9 µM]	0	-
Cc1ccc(-c2nc(S(=O)(=O)c3ccccc3)c(SCC(=O)NC3CCCCC3)o2)cc1	1.6µM	0	0[10.9 µM]	0	-
CCC(=O)OC1CCC2C3CCC4=CC(=O)CC[C@@]4(C)C3CC[C@]12C (stereo partly specified)	-	-	0	-	-
C/C=C1\C[C@H](C)[C@](O)(CO)C(=O)OCC2=CCN3CC[C@@H](OC1=O)[C@@H]23	-	0[11.4 µM]	-	-	?
CN1CC[C@]2(C)c3cc(O)ccc3N(C)[C@@H]12	25µM	?	0	20µM	?
CC(C)C(=O)N1CCN(CCN=Cc2c(O)n(C)c(=O)n(C)c2=O)CC1	-	-	-	-	-	CHO tox 24h=0;CHO tox 40h=0;CREB luc CRC=0
CNC(C(=O)c1ccccc1)C(OC)c1ccccc1 (stereo unspecified)	0	0	0	0	0
N[C@]1(C(=O)O)CC[C@@H](C(=O)O)C1	-	0	-	-	0
CCCSc1ccc2nc(NC(=O)OC)[nH]c2c1	?	?	?	?	7.9µM
C[C@]12CC[C@H](O)C[C@@H]1CC[C@H]1[C@H]2CC[C@]2(C)[C@H](C(=O)CO)CC[C@@H]12	0	0	-	0	?
Oc1ccc2c3c1O[C@@H]1c4[nH]c5c(c4C[C@@]4(O)[C@@H](C2)N(CC2CC2)CC[C@]314)C[C@]1(O)[C@@H]2Cc3ccc(O)c4c3[C@@]1(CCN2CC1CC1)[C@H]5O4	0	0	-	0	0
COc1ccc(Cl)cc1NC(=O)CSc1ncnc2c1oc1ccccc12	0	0	0	0	0.1µM	CHO tox 24h=0;CHO tox 40h=0;CREB luc CRC=1.3µM
CN(C)C=C1C(=O)N(C2CCCCC2)C(=O)N(C2CCCCC2)C1=O	0	?	0	0	0	CHO tox 24h=0;CHO tox 40h=?;CREB luc CRC=?
N[C@@H](Cc1cc(O)c(O)cc1O)C(=O)O	0	0	-	0	0
SMILES	p53ts 39C tox	IkB signaling	Imprint erasure	p53ts 32C tox	CRE-bla Fsk	others
CC(C)=CCCC1(C)C=Cc2c(O)c3c(c(CC=C(C)C)c2O1)OC12C(=CC4CC1C(C)(C)OC2(C/C=C(/C)C(=O)O)C4O)C3=O (stereo unspecified)	5µM	-	0	5µM	-
COC(=O)C(C)Oc1cc(C)cc2oc(=O)c3c(c12)CCC3 (stereo unspecified)	0	0	0	0	7.9µM
COc1cc2c(cc1OC)[C@@]13CCN4C=C5CCO[C@H]6CC(=O)N2[C@@H]1C6[C@H]5C[C@H]43 (stereo partly specified)	-	-	0[10.9 µM]	-	-
COc1c(C)cc(Br)cc1C(=O)Nc1ccc(-c2nc3ncccc3o2)cc1	6.3µM	0	0[10.9 µM]	0	-
O=C(CSc1ccccc1)N1CCC2(CC1)OCCO2	0	0	0	0	13µM
CCCCC[CH2][Hg][S]C1=C2N=CNC2NC(N)=N1 (stereo unspecified)	-	-	0[10.9 µM]	-	-
CN[C@@H]1C[C@H](c2ccc(Cl)c(Cl)c2)c2ccccc21	25µM	?	0	0	?
O=C(O)c1cc(O)c(O)c(O)c1	10µM	0	0	13µM	0
CCC(=O)OC1CCC2C3CCc4cc(O)ccc4C3CC[C@]12C (stereo partly specified)	10µM	-	0	?	-
C[C@H](N[C@@H](C)CCc1ccccc1)[C@H](O)c1ccc(O)cc1	0	0	-	0	0
CCCC[N+]1(C)[C@@H]2CC(OC(=O)[C@@H](CO)c3ccccc3)C[C@H]1[C@H]1O[C@H]12 (stereo partly specified)	0	0	-	0	0
CC(C)[C@H]1C(=O)N2CCC[C@@H]2[C@]2(O)O[C@@](NC(=O)[C@H]3C=C4c5cccc6[nH]cc(c56)C[C@H]4N(C)C3)(C(C)C)C(=O)N12	-	0[11.4 µM]	-	-	0
COc1ccc(C(=O)O)cc1OC	0	-	0	0	-

Bioassay records (PubChem)
